Screening results: PubChem, Broad Institute
An excerpt weighted towards active compounds, which were near 3.3% of everything screened.
ERAP1 HTS inh = blocks human ERAP1 aminopeptidase activity | actives 0.15% (n = 340,000) | AID 652197 | recombinant ERAP1, Leu-AMC fluorescence, 60 min | inhibition, % at 10.7 µM | Q9NZ08;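 active means mean replicate inhibition of at least 30%, or all replicates individually reaching that 30% level; inactive means mean below 30% and not every replicate reaching it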;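 further: 0% = neutral control wells and 100% = L-leucinethiol positive control wells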
INS-1E GSIS act = primary screen for activators of insulin secretion dependent on glucose, INS-1E cells, GLuc reporter luminescence; INS-1E GLuc reporter insulin secretion, 2-3 h; activation, % at 16.6 µM; actives 0.61% (n = 370,000);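 active means lowest replicate activation of at least 40%, so every replicate reaches that level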;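 further: 0% = median of neutral control wells and 100% = median of IBMX positive control wells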
CASP6 VEID inh = blocks human caspase-6 cleavage activity. inhibition, % at 12.5 µM. actives 0.53% (n = 350,000). P55212. purified caspase-6, Z-VEID-R110 cleavage fluorescence;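 active means mean inhibition across replicates at least about 35%, with every replicate also reaching that limit, limit read from the data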;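 further: 0% = median of neutral control wells and 100% = no fluorescence left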
Target sequence (P55212 24-179 limits assumed): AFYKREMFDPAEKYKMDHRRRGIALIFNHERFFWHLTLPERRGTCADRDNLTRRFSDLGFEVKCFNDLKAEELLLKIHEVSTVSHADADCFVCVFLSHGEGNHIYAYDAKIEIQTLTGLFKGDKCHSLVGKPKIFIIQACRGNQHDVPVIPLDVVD
Target sequence (P55212 194-293 limits assumed): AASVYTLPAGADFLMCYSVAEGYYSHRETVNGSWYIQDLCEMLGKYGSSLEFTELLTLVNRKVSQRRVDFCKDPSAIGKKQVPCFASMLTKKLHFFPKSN
SIRT5 inh = blocks human SIRT5 desuccinylation of peptide. Q9NXA8. Purified SirT5, succinyl-peptide AMC, trypsin-coupled fluorescence. inhibition, % at 15 µM. actives 1.1% (n = 330,000); in the data active means inhibition above about 15%
Target sequence (Q9NXA8 whole entry, looked up): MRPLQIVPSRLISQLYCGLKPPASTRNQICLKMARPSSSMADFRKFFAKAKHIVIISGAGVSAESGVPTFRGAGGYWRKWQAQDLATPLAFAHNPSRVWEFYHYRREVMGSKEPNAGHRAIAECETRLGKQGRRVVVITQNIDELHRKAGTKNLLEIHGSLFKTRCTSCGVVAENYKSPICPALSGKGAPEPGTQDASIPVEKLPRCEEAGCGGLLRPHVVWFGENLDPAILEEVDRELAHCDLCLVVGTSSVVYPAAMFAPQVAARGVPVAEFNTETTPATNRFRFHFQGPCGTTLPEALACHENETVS
FGF22 binding = binders of recombinant human FGF22 by thermal shift; Q9HCT0; SYPRO orange fluorescence; percent of sucrose octasulfate shift, DMSO zero; activity (Tm shift, normalised), % at 9.99 µM; actives 1.5% (n = 340,000); AID 651658;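 active means mean Tm shift, scaled 0 neutral to 100 positive control, at about 1.3% or above, every replicate too, limit read from the data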
* hit, by the source's call; · = not tested or not shown; ! = repeats disagree.

SMILES | ERAP1 HTS inh | INS-1E GSIS act | CASP6 VEID inh | SIRT5 inh | FGF22 binding
Cc1nn(-c2ccccc2)c(C)c1/C=N/n1c(-c2ccncc2)n[nH]c1=S | 4 | 4 | 4 | -4 | 0
O=S(=O)(c1ccc(F)cc1)N1CCCCN2[C@H](CO)[C@H](c3ccc(-c4ccccc4F)cc3)[C@H]2C1 | 5 | · | 0 | -1 | 1
C[C@@H]1CN([C@@H](C)CO)C(=O)c2cc(NC(=O)CCCN(C)C)ccc2O[C@H]1CN(C)Cc1ccc(Cl)c(Cl)c1 | 2 | 23 | -1 | -6 | 0
CCCNC(=O)Nc1ccc2c(c1)C(=O)N(C)C[C@H](OC)[C@H](C)CN(C(=O)c1ccccc1F)[C@H](C)CO2 | 0 | -8 | 3 | 1 | 0
COc1ccc2c(C)cc(SCC(=O)Nc3nsc(-c4ccc(C)cc4)n3)nc2c1 | -3 | 9 | 49* | · | 0
Cc1noc(C)c1S(=O)(=O)Nc1cccc2c1O[C@@H](CN(C)S(=O)(=O)c1ccccc1)[C@@H](C)CN([C@@H](C)CO)C2=O | -5 | 0 | 1 | 1 | 0
Cc1ccc(S(=O)(=O)/N=C2\C=C(Nc3cccc(C(=O)O)c3)C(=O)c3ccccc32)c(C)c1 | -23 | -26 | 100* | 3 | -1
CCOC(=O)C1CCCN(C(=O)c2ccc3nc(-c4ccc(OC)c(OC)c4)c(-c4ccc(OC)c(OC)c4)nc3c2)C1 (stereo unspecified) | 34* | -19 | 8 | 11 | 0
COc1ccc(CC(=O)OCC(=O)N2CCCc3ccccc32)cc1OC | 0 | 111* | 2 | 2 | 0
O=C(N/N=C/C=C/c1ccc2c(c1)OCO2)c1ccc([N+](=O)[O-])cc1 | · | 74* | · | · | ·
C/C=C/c1cnc2c(c1)C(=O)N([C@H](C)CO)C[C@@H](C)[C@@H](CN(C)Cc1ccccc1)O2 | 0 | -5 | -1 | -1 | 0
C[C@@H]1CCCCO[C@H](CN(C)Cc2ccc(C(=O)O)cc2)[C@@H](C)CN([C@H](C)CO)C(=O)c2cc(NS(=O)(=O)c3cccs3)ccc2O1 | -1 | 2 | 2 | -4 | 0
O=C(COC(=O)c1cccnc1Cl)Nc1cc(S(=O)(=O)N2CCCCC2)ccc1Cl | 1 | -23 | 1 | 1 | 41
CCCNC(=O)C[C@@H]1C[C@H]2c3cc(NS(=O)(=O)c4ccc(F)cc4)ccc3O[C@H]2[C@H](CO)O1 | -1 | 5 | -1 | -3 | 0
N#CCc1nn(-c2ccc(Cl)cc2)c(N)c1C#N | · | -3 | · | · | ·
C[C@@H]1CN([C@@H](C)CO)C(=O)c2cc(-c3cccc(F)c3)cnc2O[C@H]1CN(C)Cc1ccncc1 | -1 | 0 | -2 | 3 | 0
Cc1ccc(NC(=S)NCc2ccco2)c(C)c1 | · | 1 | -4 | 80* | 0
C[C@@H]1CN([C@H](C)CO)C(=O)Cc2cc(NC(=O)Nc3ccc(F)cc3)ccc2O[C@@H]1CN(C)C(=O)Nc1ccc(F)cc1 | 2 | -8 | · | 0 | -1
CN(C)C(=O)c1ccc(-c2ccc([C@H]3[C@H](CO)N4CCCCN(CCC(F)(F)F)C[C@@H]34)cc2)cc1 | 1 | -4 | -5 | 33* | 1
CO[C@H](CN(C)Cc1nccs1)[C@@H](C)CN([C@@H](C)CO)S(=O)(=O)c1ccc(C)cc1 | 1 | -17 | 3 | 19* | 0
O=C(C[C@H]1CC[C@H]2NC[C@@H](O)COC[C@@H]2O1)NCCN1CCCCC1 | · | 8 | · | · | 0
CCCC(=O)Nc1ccc2c(c1)C(=O)N(C)[C@H]1CC[C@H](CC(=O)NC3CCCC3)O[C@@H]1CO2 | -1 | 18 | 1 | -4 | 0
CC(C)(C)NC(=O)C1CCN(S(=O)(=O)c2cccc3nsnc23)CC1 | -4 | -2 | 55* | -2 | 0
O=C(C[C@H]1C=C[C@H](NS(=O)(=O)c2ccc(F)cc2)[C@@H](CO)O1)N1CCN(c2ccccc2)CC1 | 0 | 9 | 1 | -2 | 0
O=C(NCC(c1ccco1)N1CCOCC1)c1c(F)cccc1F (stereo unspecified) | 1 | -7 | -1 | 17* | 0
SMILES | ERAP1 HTS inh | INS-1E GSIS act | CASP6 VEID inh | SIRT5 inh | FGF22 binding
CCOc1ccc(N2C(=O)C3ON(c4ccccc4)C(c4ccco4)C3C2=O)cc1 (stereo unspecified) | -1 | -4 | 2 | -1 | 0
COc1ccc(S(=O)(=O)Nc2ccc3c(c2)C(=O)N([C@@H](C)CO)C[C@H](C)[C@H](CN(C)S(=O)(=O)c2ccc(OC)cc2)OCCCC[C@H](C)O3)cc1 | · | 2 | · | · | 15*
COc1cc(C(=O)NNC(=O)C2CCC2)cc(OC)c1OC | -3 | 17 | 3 | 25* | 0
CC1CCCC(NC(=O)COC(=O)c2ccc([N+](=O)[O-])s2)C1C (stereo unspecified) | 0 | -16 | 57* | -3 | 0
Cc1noc(C)c1NC(=O)N[C@H]1C=C[C@H](CC(=O)N2CCCCC2)O[C@H]1CO | -2 | 19 | -2 | 0 | 0
CCN(C(=O)c1cc2c(=O)n3ccccc3nc2n1C)C1CCCCC1 | 20 | -12 | 4 | -53 | 0
COc1cc(Cl)c(C)cc1NC(=O)CSc1nnc(CCC(=O)O)c(=O)[nH]1 | -1 | -11 | 10 | 22* | 0
CO[C@@H](CN(C)Cc1ccc2c(c1)OCO2)[C@@H](C)CN(C(=O)Nc1ccc(F)cc1)[C@H](C)CO | 0 | 7 | -1 | 21* | 0
CC(OC(=O)CCN1C(=O)C2CC=CCC2C1=O)C(=O)Nc1cccc(Cl)c1 (stereo unspecified) | 2 | 63* | 0 | 0 | 1
COc1cc(/C=N/NC(=O)CCn2c3ccccc3c3ccccc32)cc(OC)c1OC | 2 | 11 | 5 | 0 | 0
O=C(CNS(=O)(=O)N1CCOCC1)N/N=C/c1cccnc1 | -8 | 5 | 2 | -2 | 44*
C[C@@H]1CN([C@H](C)CO)C(=O)c2cc(Br)cnc2O[C@H]1CN(C)Cc1cccnc1 | 14 | 13 | -8 | 10 | 0
COc1ccc(CN(C)C[C@@H]2Oc3ccc(NC(=O)Nc4ccc(OC)cc4)cc3C(=O)N([C@@H](C)CO)C[C@H]2C)cc1 | 0 | 7 | 3 | 19* | 0
COc1ccc(NC(=S)NC23CN4CN(CN(C4)C2)C3)c(OC)c1 | 2 | 9 | -87 | -2 | 44*
COc1cccc(C2NC(=S)NC(C)=C2C(=O)c2ccccc2)c1OC (stereo unspecified) | 1 | 0 | -1 | 1 | 43*
FC(F)(F)c1cccc(NC(=S)N2CCN(c3ccccn3)CC2)c1 | -4 | -4 | 3 | -3 | 44*
CC1CCCC(NC(=O)COC(=O)CCSc2ccccc2)C1C (stereo unspecified) | -3 | 13 | 0 | 16* | 0
Cc1ccc(S(=O)(=O)Nc2ccc3c(c2)C(=O)N([C@@H](C)CO)C[C@H](C)[C@@H](CN(C)Cc2ccc4c(c2)OCO4)OCCCC[C@H](C)O3)cc1 | -1 | -8 | -5 | 2 | 0
COCC(=O)N(C)C[C@H]1Oc2ncc(C3=CCCCC3)cc2C(=O)N([C@@H](C)CO)C[C@H]1C | -1 | 14 | 3 | -3 | 0
CCOC(=O)N1CCN(C(=O)Cn2nc(C)n3nc(-c4ccc(OC)cc4)cc3c2=O)CC1 | -5 | 24 | 38* | -3 | 0
CC1=C(C#N)C(=O)NC(=O)/C1=C\c1ccc(-c2cc(C)c(C)cc2[N+](=O)[O-])o1 | 1 | -16 | · | 17* | 1.6*
C[C@H](O)C#Cc1cnc2c(c1)C(=O)N([C@@H](C)CO)C[C@@H](C)[C@H](CN(C)CC1CCCCC1)O2 | · | 20 | · | -2 | 0
